Experimental findings from PubChem BioAssay (NCATS) are described below.

Records with an inconclusive call do not appear. Values without a mark were called inactive. Activity calls are given as the source filed them. Calls come from the whole dose curve; as a rule, active = well fitted cell-killing curve with a large enough effect; inconclusive = small, poorly fitted or top-dose-only effect, or effect the other way; inactive = no such curve, though single readings can be large or run the other way.

Usually viability stands for a read-out of living cells in per cent, often relative to untreated cells.

Experiment [1] is described as follows: Quantitative High-Throughput drug screen in 47 multiple myeloma cell lines against the NCATS MIPE library collection: KMS28PE_JCRB cell viability assay (AID 1918983). Note: nearly all actives have a fitted effect of over 35% in size. Note: potency is the fitted concentration of half-maximal effect. A digest of the protocol:
(§1)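 500 cells/well; MIPE 4.0 drugs pin-transferred; 48 h, 37C, 5% CO2. CellTiter-Glo, 5 min RT, luminescence. Controls: DMSO 100%, media 0%.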

A short description of experiment [2]: Quantitative High-Throughput drug screen in 47 multiple myeloma cell lines against the NCATS MIPE library collection: KMS34_JCRB cell viability assay (AID 1918985). Note: nearly all actives have a fitted effect of over 40% in size. Note: potency is the fitted concentration of half-maximal effect. The method in brief: as §1
A short description of experiment [3]: Quantitative High-Throughput drug screen in 47 multiple myeloma cell lines against the NCATS MIPE library collection: OCIMY7_PLB cell viability assay (AID 1918987). Note: nearly all actives have a fitted effect of over 65% in size. Note: potency is the fitted concentration of half-maximal effect. The method in brief: as §1
Experiment [4] in a line: Quantitative High-Throughput drug screen in 47 multiple myeloma cell lines against the NCATS MIPE library collection: OCIMY5_PLB cell viability assay (AID 1918988). Note: nearly all actives have a fitted effect of over 65% in size. Note: potency is the fitted concentration of half-maximal effect. A digest of the protocol: as §1
Experiment [5] can be described thus: Quantitative High-Throughput drug screen in 47 multiple myeloma cell lines against the NCATS MIPE library collection: OPM1_PLB cell viability assay (AID 1918989). Note: nearly all actives have a fitted effect of over 40% in size. Note: potency is the fitted concentration of half-maximal effect. The method in brief: as §1
Experiment [6] is described as follows: Quantitative High-Throughput drug screen in 47 multiple myeloma cell lines against the NCATS MIPE library collection: U266_ATCC cell viability assay (AID 1919864). Note: nearly all actives have a fitted effect of over 35% in size. Note: potency is the fitted concentration of half-maximal effect. A digest of the protocol:
as §1

Experiment [7] is described as follows: Quantitative High-Throughput drug screen in 47 multiple myeloma cell lines against the NCATS MIPE library collection: XG6_PLB cell viability assay (AID 1919865). Note: nearly all actives have a fitted effect of over 40% in size. Note: potency is the fitted concentration of half-maximal effect. The method in brief: as §1
Experiment [8] in a line: Quantitative High-Throughput drug screen in 47 multiple myeloma cell lines against the NCATS MIPE library collection: VP6_DJ cell viability assay (AID 1919867). Note: nearly all actives have a fitted effect of over 40% in size. Note: potency is the fitted concentration of half-maximal effect. A digest of the protocol: as §1
A short description of experiment [9]: Quantitative High-Throughput drug screen in 47 multiple myeloma cell lines against the NCATS MIPE library collection: UTMC2_PLB cell viability assay (AID 1919868). Note: nearly all actives have a fitted effect of over 55% in size. Note: potency is the fitted concentration of half-maximal effect. The method in brief: as §1
Experiment [10] can be described thus: Quantitative High-Throughput drug screen in 47 multiple myeloma cell lines against the NCATS MIPE library collection: PE2_PLB cell viability assay (AID 1919869). Note: nearly all actives have a fitted effect of over 35% in size. Note: potency is the fitted concentration of half-maximal effect. A digest of the protocol: as §1
The nature of experiment [11]: Quantitative High-Throughput drug screen in 47 multiple myeloma cell lines against the NCATS MIPE library collection: PCM6_Riken cell viability assay (AID 1919870). Note: nearly all actives have a fitted effect of over 30% in size. Note: potency is the fitted concentration of half-maximal effect. A digest of the protocol:
as §1

The nature of experiment [12]: Quantitative High-Throughput drug screen in 47 multiple myeloma cell lines against the NCATS MIPE library collection: RPMI8226_ATCC cell viability assay (AID 1919871). Note: nearly all actives have a fitted effect of over 30% in size. Note: potency is the fitted concentration of half-maximal effect. A digest of the protocol:
as §1

Experiment [13] can be described thus: Quantitative High-Throughput drug screen in 47 multiple myeloma cell lines against the NCATS MIPE library collection: KMS11_JCRBsus cell viability assay (AID 1919873). Note: nearly all actives have a fitted effect of over 50% in size. Note: potency is the fitted concentration of half-maximal effect. A digest of the protocol: as §1
The nature of experiment [14]: Quantitative High-Throughput drug screen in 47 multiple myeloma cell lines against the NCATS MIPE library collection: KMS28BM_JCRB cell viability assay (AID 1919874). Note: nearly all actives have a fitted effect of over 35% in size. Note: potency is the fitted concentration of half-maximal effect. A digest of the protocol: as §1
Experiment [15] can be described thus: Quantitative High-Throughput drug screen in 47 multiple myeloma cell lines against the NCATS MIPE library collection: SKMM1_PLB cell viability assay (AID 1919863). For viability: series mostly up to about 46 µM. Note: nearly all actives have a fitted effect of over 35% in size. Note: potency is the fitted concentration of half-maximal effect. The conditions noted are these: SKMM1 myeloma viability, CellTiter-Glo ATP, 48 h; viability: stronger effect = lower value. The method in brief:
as §1
For orientation: ATP-based viability assays read luminescence as a measure of living cells.

Experiment [16] is described as follows: Quantitative High-Throughput drug screen in 47 multiple myeloma cell lines against the NCATS MIPE library collection: XG1_PLB cell viability assay (AID 1919866). Note: nearly all actives have a fitted effect of over 35% in size. Note: potency is the fitted concentration of half-maximal effect. A digest of the protocol:
as §1

A short description of experiment [17]: Quantitative High-Throughput drug screen in 47 multiple myeloma cell lines against the NCATS MIPE library collection: OPM2_DSMZ cell viability assay (AID 1919872). Note: nearly all actives have a fitted effect of over 30% in size. A digest of the protocol:
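Primary qHTS used for cherry-picking: cells at 500/well, library compounds for 48 h (37C, 5% CO2), luminescent ATP assay.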

As for `Oc1c(Cl)cc(Cl)c2cccnc12`, the Potency in experiment [1] is 20.9 µM (active); in experiment [2], 16.6 µM (active); in experiment [3], 10.5 µM (active); in experiment [4] it was 6.62 µM (active); in [5] it was 10.5 µM (active); in [6], 8.33 µM (active). The Potency in experiment [7] is 4.69 µM (active); in experiment [8], 5.9 µM (active); in [9], 11.8 µM (active); in experiment [10], 9.35 µM (active); in experiment [11], 9.35 µM (active); in experiment [12] it was 18700 nM (active). Further, the Potency in [13] was 18.7 µM (active); in experiment [14], 16.6 µM (active).

On to `COc1ncnc(NS(=O)(=O)c2ccc(N)cc2)c1OC`, for which the Potency result in experiment [1], in experiment [2], in experiment [5], in [6], in experiment [7] and in [16] was “inactive” each time. Moreover, the Potency result in experiment [8], in experiment [11], in experiment [12] and in experiment [13] was “inactive” in each case. Besides, in [15], the viability was 128%.

Regarding `CCC(=O)O[C@]1(C(=O)SCF)[C@H](C)C[C@H]2[C@@H]3C[C@H](F)C4=CC(=O)C=C[C@]4(C)[C@@]3(F)[C@@H](O)C[C@@]21C`, the Potency result in experiment [1], in [2], in experiment [5] and in experiment [13] was “inactive” throughout. Also, the Potency in experiment [3] is 5.26 µM (active); in experiment [4], 23.5 µM (active); in experiment [7], 4.18 µM (active); in [16] it was 14.8 µM (active); in experiment [8], 33.2 µM (active); in experiment [12], 1.9 nM (active).

On to `Cc1nnc(NS(=O)(=O)c2ccc(N)cc2)s1`, for which the Potency in [1] is 23.5 µM (active); in experiment [2], 18.7 µM (active); in [5], 14.8 µM (active); in experiment [6] it was 14.8 µM (active); in experiment [7] it was 1.87 µM (active); in [16] it was 1.32 µM (active). Further, the Potency in experiment [8] was 0.187 µM (active); in [11], 1.18 µM (active); in experiment [13], 9.35 µM (active); in experiment [14], 4.18 µM (active). Further, the Potency result in experiment [10] is “inactive”.

As for `CCCc1cc(C(N)=S)ccn1`, the Potency result in experiment [1], in experiment [2], in experiment [3], in experiment [4], in experiment [5] and in [7] was “inactive” each time. In addition, the Potency result in [8], in [11], in experiment [12], in [17] and in experiment [13] was “inactive” each time.

For the molecule `Cc1onc(-c2ccccc2Cl)c1C(=O)N[C@@H]1C(=O)N2[C@@H]1SC(C)(C)[C@@H]2C(=O)O`, the Potency entry in experiment [1], in experiment [2], in experiment [4], in experiment [5], in [7] and in [16] was “inactive” in each case. Also, the Potency result in experiment [8], in [10], in experiment [11], in [12], in experiment [17] and in experiment [13] was “inactive” throughout. Moreover, the Potency result in experiment [14] was “inactive”.

For `NS(=O)(=O)c1cc2c(cc1Cl)NC(C(Cl)Cl)NS2(=O)=O` (configuration not stated), the Potency entry in experiment [1], in experiment [2], in [4], in [5], in experiment [7] and in [16] was “inactive” in each case. Also, the Potency entry in experiment [8], in experiment [10], in experiment [12], in experiment [13] and in experiment [14] was “inactive” each time. Besides, the viability in [15] is 112%.

As for `CC(=O)CC(c1ccccc1)c1c(O)c2ccccc2oc1=O` (configuration not stated), the Potency entry in experiment [1], in [2], in experiment [3], in experiment [5], in [7] and in [8] was “inactive” in each case. Besides, the Potency result in experiment [10], in [12], in [13] and in [14] was “inactive” in each case.

Take `COc1cccc(N(C)C(=S)Oc2ccc3c(c2)CCCC3)n1`: the Potency entry in experiment [1], in experiment [2], in experiment [5], in experiment [6] and in experiment [10] was “inactive” throughout. Also, in [15], the viability was 139%. The Potency was 18700 nM (active) in [12] and 29.6 µM (active) in experiment [13].

With `CO[C@@]12[C@H](COC(N)=O)C3=C(C(=O)C(C)=C(N)C3=O)N1C[C@@H]1N[C@@H]12`, the Potency in experiment [1] is 23.5 µM (active); in experiment [2], 26.4 µM (active); in experiment [3], 18.7 µM (active); in [4], 26.4 µM (active); in experiment [5], 26.4 µM (active); in [6], 20.9 µM (active). For the same molecule, the Potency in [8] is 20.9 µM (active); in [10], 20.9 µM (active); in experiment [11], 20.9 µM (active); in experiment [13] it was 2.96 µM (active).

Take `CN1CCN(c2c(F)cc3c(=O)c(C(=O)O)cn4c3c2OCN4C)CC1`: the Potency entry in [1], in [2], in experiment [4], in experiment [5], in [6] and in experiment [16] was “inactive” each time. Further, the Potency entry in experiment [9], in experiment [11], in experiment [12], in experiment [17] and in [13] was “inactive” each time.

As for `COc1ccc(-c2ccc3cc(C(=O)O)ccc3c2)cc1C12CC3CC(CC(C3)C1)C2`, the Potency result in experiment [1], in experiment [2], in experiment [4], in experiment [16], in experiment [17] and in [13] was “inactive” in each case. Besides, the viability in experiment [15] was 119%. The values for the Potency in [6] and in experiment [12] were 5.26 µM (active) and 833 nM (active), respectively.

With `O=C(NCC1CN(c2ccc(N3CCOCC3=O)cc2)C(=O)O1)c1ccc(Cl)s1` (configuration not stated), the Potency result in experiment [1], in experiment [2], in experiment [3], in experiment [5], in experiment [6] and in experiment [7] was “inactive” throughout. Besides, the Potency entry in experiment [16], in experiment [9], in experiment [12], in [17] and in experiment [14] was “inactive” throughout. The viability in [15] was 135%.

As to `C[C@]12C=CC(=O)C=C1CC[C@@H]1[C@@H]2C(=O)C[C@@]2(C)[C@H]1CC[C@]2(O)C(=O)CO`, the Potency result in experiment [1], in experiment [2], in experiment [4], in experiment [6], in [7] and in [8] was “inactive” throughout. The Potency entry in [11], in experiment [12] and in experiment [13] was “inactive” throughout.

For `CC1CC2C3CCC4=CC(=O)C=C[C@]4(C)[C@@]3(F)[C@@H](O)C[C@]2(C)[C@@]1(O)C(=O)CO` (some centres not stated), the Potency in [1] was 0.0935 µM (active); in experiment [4] it was 2.64 µM (active); in experiment [5], 2.35 µM (active); in experiment [8] it was 0.209 µM (active); in [11], 0.118 µM (active); in experiment [12] it was 29.6 nM (active). The Potency entry in [7], in experiment [10], in experiment [17] and in experiment [14] was “inactive” throughout.

Consider `Nc1nc(N)nc(-c2cc(Cl)ccc2Cl)n1`, for which the Potency result in experiment [1], in experiment [2], in experiment [5], in [6], in experiment [16] and in [11] was “inactive” each time. For the same molecule, the Potency entry in [12] and in experiment [17] was “inactive” in each case. Also, in experiment [8], the Potency was 6.62 µM (active).

Turning to `COc1ccc(C(=O)CC(=O)c2ccc(C(C)(C)C)cc2)cc1`, the Potency in [1] was 8.33 µM (active); in experiment [3], 3.72 µM (active); in [4], 2.64 µM (active); in experiment [5], 7.43 µM (active); in experiment [15], 5.9 µM (active); in experiment [6], 5.26 µM (active). The Potency in experiment [7] was 0.743 µM (active); in [8], 2.64 µM (active); in experiment [10], 5.26 µM (active); in experiment [11], 0.935 µM (active); in experiment [14] it was 7.43 µM (active). The Potency entry in experiment [13] is “inactive”.
